The campaign covered roughly 52,000 compounds. About 4,300 (8.3%) were called active. No stated cut-off is given here; in the data, active means survival mostly below about 52% (no sharp cut-off); inactive means mostly above about 56%. For the sample, actives were picked, then their nearest neighbours and some compounds at random.

The subject of the test is DeltatarO mutant. In words: growth inhibition of S. aureus wild type versus tarO mutant, primary screen, teichoic acid synthesis inhibitors, RN4220, OD600 (AID 463173). To be noted: OD600, 18 h, hits give low values, screened at 18.75 µg/mL (by protocol).
As to `CC(C)c1ccc(NC(=O)CSc2ncnc3c2sc2ccccc23)cc1`, the survival is 70% (inactive).
As to `O=C(CN1C(=O)COc2ccc(S(=O)(=O)NC3CCCC3)cc21)NCc1ccccc1Cl`, the survival was 80% (inactive).
As for `Cc1ccc(CNC(=O)CN2C(=O)C3CCCCN3c3ccc(C(=O)N(C)C)cc32)cc1` (centres undefined), the survival was 88% (inactive).
The same measure for `Cc1ccc(-n2c(SCC(=O)N3CCC(C)CC3)nc3c([nH]c4ccccc43)c2=O)cc1`: -5% (active); for `C1CCC(N2CCC(N3CCCCC3)CC2)CC1`: 91% (inactive).
Consider `COc1ccc(C(=O)NC2CC(=O)N(c3ccc4c(c3)OCCO4)C2)cc1` (centres undefined), for which the survival is 100% (inactive).
As for `COc1ccc(-c2nc3ccccc3o2)cc1NC(=O)COc1c(C)cc(Cl)cc1Cl`, the survival was 67% (inactive).
To `CCn1c(=O)n(CC2CCC(C(=O)NC(C)C)CC2)c(=O)c2sccc21` (centres undefined) belongs 85% (inactive); to `COC(=O)CCN(C(=O)c1c(C)oc2ncnc(N3CCOCC3)c12)c1ccccc1`, 8% (active).
The same measure for `COc1ccc(C)cc1S(=O)(=O)NCC(c1ccc(N(C)C)cc1)N1CCc2ccccc21` (centres undefined): 55% (inactive); for `Cc1ccc(-n2ncc3c(Nc4cccc(C)c4C)ncnc32)cc1`: 94% (inactive).
The same measure for `Cc1cccc(-n2cc(-c3ccccc3)c3c(NC4CCCC4)ncnc32)c1`: 98% (inactive); for `CCCCCNC(=O)C1CCC(Cn2c(=O)c3sccc3n(CC)c2=O)CC1` (centres undefined): 49% (inactive); for `CCCN1C(=O)c2[nH]nc(-c3ccccc3)c2C1c1cccc(O)c1` (centres undefined): 54% (inactive).
In the case of `Cc1nn2c(=O)cc(COC(=O)c3ccccc3NC(=O)c3cccs3)nc2s1`, the survival is 74% (inactive).
Consider `CCOC(=O)c1cc2c(=O)n3ccccc3nc2n(C(C)C)c1=NC(=O)C(C)(C)Oc1ccc(Cl)cc1`, for which the survival was 57% (inactive).
As to `COc1ccc(OC)c(NC(=O)c2cnn(-c3ccc(C)cc3)c2C2CCNCC2)c1`, the survival is 92% (inactive).
Turning to `Cc1cccc2c(=O)c(N)c[nH]c12`, the survival is 105% (inactive).
To `Cc1ccc(CO)cc1Nc1ncnc2onc(-c3ccc(F)cc3)c12` belongs 46% (active).
Take `CCOC(=O)c1cccc(NC(=O)N2CCOCC2)c1`: the survival was 80% (inactive).
The same measure for `CCOC(=O)c1ccccc1NC(=O)c1ccc2c(Cl)c3c(nc2c1)CCC3`: 96% (inactive); for `CCCSc1nc2sc3c(c2c(=O)n1-c1cccc(Br)c1)CC(C)(C)OC3`: 61% (inactive).
The same measure for `CSc1ccc(C2c3[nH]c4ccccc4c3CCN2C(=O)CCC2CCCC2)cc1` (centres undefined): 74% (inactive); for `CCc1ccccc1NC(c1nnc(-c2cccc(F)c2)o1)c1ccc(F)cc1Cl` (centres undefined): 96% (inactive).
The same measure for `CCN(CC)S(=O)(=O)c1ccc(-c2nnc(SCC(=O)Nc3nc4ccccc4s3)o2)cc1`: 66% (inactive).
Consider `Cc1ccc(CNCc2c(C(=O)O)n(Cc3ccc(C)cc3)c3cc(C)ccc23)cc1`, for which the survival is 2% (active).
As for `CCOc1ccc(CCNC(=O)CCn2c(=O)c3cccn3c3ccc(F)cc32)cc1OCC`, the survival is 42% (active).
`Cc1nc(N2CCCC2)c2c(C(=O)Nc3ccc(C)c(Cl)c3)c(C)oc2n1`: the survival was 124% (inactive).
To `COC(=O)c1ccc(Oc2nc3c(c(=O)n(C)c(=O)n3C)n2Cc2ccc(Cl)c(Cl)c2)cc1` belongs 167% (inactive); to `Cc1ccc(Cn2c(C)c(CNCc3ccc(OC(C)C)cc3)c(C(=O)O)c2C)cc1`, 121% (inactive).
For the compound `Cc1ccccc1NC(=O)c1c(C)oc2ccc(O)c(CN3CCCCCC3)c12`, the survival was 107% (inactive).
To `Cc1ccc(-c2[nH]c3c(c2-c2c(-n4cccc4)n(C)c(=O)[nH]c2=O)c(=O)[nH]c(=O)n3C)cc1` belongs 65% (inactive); to `COC(=O)Cc1c(C)c2cc3c(c(C)c2oc1=O)OCN(CCc1ccc(F)cc1)C3`, 44% (inactive); to `C[C@H](NC(=O)OC(C)(C)C)c1nnc(SCc2ccc(Cl)cc2Cl)o1`, 54% (inactive).
For the compound `CCCCCn1c(=O)[nH]c2cc(C(=O)N3CCN(c4ccccc4)CC3)ccc2c1=O`, the survival is 68% (inactive).
For the compound `COc1ccc(-c2nc3scc(CCNS(=O)(=O)c4cccs4)n3n2)cc1`, the survival is 6% (active).
The same measure for `CCN(C(=O)CSc1nc2ccccc2n1CC(=O)Nc1cccc(C#N)c1)c1ccccc1`: 122% (inactive); for `COc1ccc(-c2nc3ccccc3o2)cc1NC(=O)c1ccc(-c2cccc(Cl)c2C)o1`: 58% (inactive); for `COc1ccc(-n2c(SCC(=O)Nc3cc(C)cc(C)c3)nc3c(oc4ccccc43)c2=O)cc1`: 70% (inactive).
The same measure for `CCc1ccc(NC(=O)COC(=O)CCCC2=NS(=O)(=O)c3ccccc3N2)cc1`: 109% (inactive); for `CCN(c1cc(C)cc(C)c1)S(=O)(=O)c1nnc(NC(=O)c2ccco2)s1`: 52% (inactive).
For the compound `O=C(CN1CCC(C(=O)c2ccc(F)cc2)CC1)Nc1ccccc1`, the survival was 83% (inactive).
The same measure for `COc1ccc(OC)c(CCNC(=O)CCn2c(=O)c3cccn3c3ccc(F)cc32)c1`: 58% (inactive).
To `Cc1ccc(CNC(=O)COCc2cc(-c3ccc4c(c3)OCO4)on2)cc1` belongs 75% (inactive); to `Cc1cccc(NC(=O)Cc2csc(COc3cccc(C)c3)n2)c1`, 74% (inactive); to `CC(=O)Nc1ccc(NS(=O)(=O)c2c(C(=O)N3CCC(C)CC3)c(C)n(C)c2C)cc1`, 20% (active).
The same measure for `Cc1ccc2nc(/C(C#N)=C/c3cccc(Br)c3)[nH]c2c1`: 3% (active); for `Cc1ccc(SCc2nc(-c3ccc(C(=O)NCc4ccc(Cl)cc4)cc3)oc2C)cc1`: 76% (inactive); for `CC(Sc1cn(CCNC(=O)c2ccccc2F)c2ccccc12)c1ccccc1` (centres undefined): 42% (active).
With `O=C(NCCc1nc2ccccc2[nH]1)c1ccc(F)cc1`, the survival is 81% (inactive).
As for `CCc1noc(-c2ccc(N(C)Cc3ccc(OC)cc3)c([N+](=O)[O-])c2)n1`, the survival was 75% (inactive).
For `CCOc1ccc(OCC)c(NC(=O)C2CCCN(S(=O)(=O)c3ccc(C)cc3)C2)c1` (centres undefined), the survival was 60% (inactive).
The same measure for `CCc1ccc(CNC(=O)C(C)n2ccc3cc(S(=O)(=O)N4CCCCCC4)ccc32)cc1` (centres undefined): 94% (inactive).
To `CSc1ncc(C(=O)N2CCN(c3cc(C)ccc3C)CC2)c(C)n1` belongs 72% (inactive).
With `Cc1ccccc1C(=O)Nc1nnc(S(=O)(=O)N(C)c2ccc(Cl)cc2)s1`, the survival was 30% (active).
The same measure for `COc1ccc(CCC(=O)NCc2ccc3c(c2)CCN3C(=O)c2ccc(Cl)cc2)cc1`: 89% (inactive); for `CC(C)c1ccc(Cc2cn3cc(-c4cc5ccccc5oc4=O)nc3s2)cc1`: 56% (inactive).
To `CCc1ccc(NC(=O)Cn2c(=O)n(-c3ccccc3)c(=O)c3ccc(C(=O)NCc4ccc5c(c4)OCO5)cc32)cc1` belongs 112% (inactive); to `COc1cccc(C(=O)NC(c2ccc(Cl)cc2)c2cc(Cl)c3cccnc3c2O)c1` (centres undefined), 89% (inactive).
Take `CCC(=O)N1CCc2cc(S(=O)(=O)NC(CC(C)C)C(=O)NCc3cccc(OC)c3)ccc21` (centres undefined): the survival was 73% (inactive).
The same measure for `Cc1cc(C)cc(NC(=O)CSc2nncn3c2cc2occc23)c1`: 46% (active); for `COc1cccc(NC(=O)C2CCN(c3ccc(Sc4ccc(C)cc4)nn3)CC2)c1`: 49% (inactive); for `COc1ccc(N2CCN(CCCNC(=O)C3COc4ccccc4C3)CC2)cc1` (centres undefined): 131% (inactive).
To `O=C(c1ccco1)n1nc(-c2ccccc2)nc1NCc1ccccc1Cl` belongs 96% (inactive); to `CC1CCc2c(sc(NC(=O)c3ccc(Cl)cc3Cl)c2C#N)C1` (centres undefined), 71% (inactive); to `CCCCN(C)C(=O)CSc1nc2ccccc2nc1Cc1ccc(C)cc1`, 32% (active).
The same measure for `Cc1nn(-c2ccccc2)c(OC(=O)c2ccccc2)c1S(=O)(=O)c1ccccc1`: 81% (inactive); for `O=S(=O)(NCCc1ccccc1)c1ccc(N2CCCCS2(=O)=O)cc1`: 52% (active); for `CCOC(=O)c1c(C)n(C2CCCCC2)c2ccc(OCC(N)=O)cc12`: 69% (inactive).
As to `CC(=O)c1cccc(NC(=O)Cc2noc3ccccc23)c1`, the survival was 49% (inactive).
To `CS(=O)(=O)N(Cc1ccccc1)c1ccc(C(=O)Nc2cccc(Cl)c2)cc1` belongs 36% (active); to `O=C(CCn1c(=O)c2sccc2n(Cc2cccc(F)c2)c1=O)NCc1ccc2c(c1)OCO2`, 97% (inactive).
The same measure for `COc1ccccc1NC(=O)CSc1nnc(-c2nonc2NC(C)=O)n1-c1ccccc1`: 63% (inactive).
The same measure for `CCN(c1ccc(C)cc1C)S(=O)(=O)c1nnc(NC(=O)CC(C)C)s1`: 75% (inactive); for `CN(C)CCCN(C(=O)c1ccc(Br)s1)c1nc2ccc(F)cc2s1`: -5% (active); for `CCN(CC)c1ccc2cc(-c3nc(-c4cccs4)no3)c(=O)oc2c1`: 83% (inactive).
In the case of `O=C(NC1CC(=O)N(c2ccc(F)cc2)C1)c1ccc(S(=O)(=O)N2CCCCC2)cc1` (centres undefined), the survival is 75% (inactive).
To `Cc1cc(C)c2c(CC(=O)Nc3ccc(S(=O)(=O)N4CCCCC4)cc3)coc2c1` belongs 76% (inactive).
`Cc1ccc(C(=O)Nc2nnc(S(=O)(=O)N3CCN(c4ccc(F)cc4)CC3)s2)cc1`: the survival is 56% (inactive).
The same measure for `Cc1nc(-c2ccccc2)sc1-c1ccc(SCC(=O)Nc2ccc(F)cc2F)nn1`: 19% (active); for `Cc1cccc(NC(=O)Cn2c(C(F)(F)F)nc3ccccc32)c1C`: 31% (active).
In the case of `CCc1cccc(NC(=O)Cn2c(=O)n(CC(=O)NCCc3ccccc3)c(=O)c3ccccc32)c1`, the survival is 102% (inactive).
For `CCN(C(=O)c1cc2c(s1)-c1c(C)cccc1OC2)c1ccccc1F`, the survival was 97% (inactive).
For the compound `Cc1ccc(CSc2nc(N)cc(N)n2)cc1`, the survival is 114% (inactive).
Consider `COc1ccc(C(=O)NCc2ccc3c(c2)CCN3C(C)=O)cc1OC`, for which the survival is 83% (inactive).
To `CSCCC(NS(=O)(=O)c1ccc2c(c1)oc(=O)n2C)C(=O)NCc1ccc(Cl)cc1` (centres undefined) belongs 92% (inactive).
Take `Cc1ccc(NC(=O)Cn2c(=O)c(C(F)(F)F)nc3ccccc32)cc1C`: the survival was 60% (inactive).
To `CCc1ccc(Cn2nnc(C(=O)Nc3ccc(C)cc3)c2N)cc1` belongs 133% (inactive); to `COc1ccc(Cl)cc1-n1c(CCC(=O)O)ccc1-c1ccc(C)cc1`, 73% (inactive).
